Calls of active or inactive are those of the source. How the calls were made is not given here.

A short description of this experiment: inhibition of Brca1/Bard1 split-luciferase complementation, confirmation, counter-screen for Mdm2/MdmX interaction inhibitor project, luminescence, single concentration (AID 504668). The conditions noted are these: Brca1/Bard1 bimolecular luciferase complementation counterscreen, at 8 µM, hits give high values.
As to `C#CCn1c(=NC(=O)c2ccc(S(=O)(=O)N3CCc4ccccc4C3)cc2)sc2cc(S(N)(=O)=O)ccc21`, the inhibition (in general, the percentage by which the read-out fell short of the control) was 23% (active).
The same measure for `C/C(=N\Nc1nc(-c2ccccn2)nc2ccccc12)c1ccc(F)cc1`: 34.4% (active); for `O=C(CCl)Nc1cccc(S(=O)(=O)N2CCCCCC2)c1`: 24% (active); for `O=[N+]([O-])c1ccc2ncnc(Nc3ccc4c(c3)OCCO4)c2c1`: 29.6% (active).
With `O=C(Nc1cc(Cl)ccc1O)c1snnc1-c1ccccc1`, the inhibition was 23% (active).
Consider `O=C(/C=C/c1ccc2ccccc2n1)N1CCN(S(=O)(=O)c2ccc(F)cc2)CC1`, for which the inhibition is 35.1% (active).
The same measure for `C/C(N=Nc1nc2ccccc2s1)=N\Nc1ccccc1O`: 26.2% (active).
With `O=C(NC(CSCc1ccccc1)C(=O)N/N=C/c1ccc(O)cc1O)c1ccc([N+](=O)[O-])cc1` (stereo not given), the inhibition is 34.3% (active).
The same measure for `CSc1nc2nccc(/C=C\c3ccccc3)n2n1`: 23.7% (active); for `O=C(Nc1nc(-c2ccccn2)cs1)c1cccc(S(=O)(=O)N2CCOCC2)c1`: 33.4% (active).
Consider `CC(C)=CCc1c2c(c(O)c3c(=O)c4c(oc13)-c1cc(O)c(O)cc1OC4C=C(C)C)C=CC(C)(C)O2` (stereo not given), for which the inhibition is 34.4% (active).
On to `CC(=O)N(C(C)=O)c1ncc2c([nH]c3ccccc32)c1C#N`, for which the inhibition is 33.1% (active).
The same measure for `CCCCN(CC)CCNC(=O)c1cc2c(-c3ccc(Cl)cc3)nn(C)c2s1`: 31.2% (active); for `O=C(Nc1ccc(Br)c(C(F)(F)F)c1)c1ccc(C(F)(F)F)cc1`: 28.7% (active).
Take `COC(=O)c1ccc(Sc2nnnn2-c2ccccc2)c([N+](=O)[O-])c1`: the inhibition is 23% (active).

The record behind these values is PubChem BioAssay.
